According to PubChem BioAssay (NCI):
Compounds without any hit were thinned out: in the full panel of roughly 79,000, 15% have a hit. Activity calls are given as the source filed them. No stated cut-off is given here; in the data, active means growth inhibition above about 70%; inactive means the rest.

How the values were obtained:
[1] = NCI Yeast Anticancer Drug Screen. Data for the wt1 strain (AID 149);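 further: 0% = growth of vehicle-treated wt1 cultures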; settings: S. cerevisiae wt1 strain (SPY 50644) growth inhibition, active compounds read high
Outline: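 Readout: yeast growth inhibition, normalised to vehicle controls, in the wt1 strain exposed to test compounds.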

[2] = NCI Yeast Anticancer Drug Screen. Data for the rad50EPP+ strain (AID 151);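 further: 0% = growth of vehicle-treated control cultures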; settings: S. cerevisiae rad50 mutant strain, active compounds read high
Outline: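 Genetically defined yeast (rad50EPP+, DNA damage repair alteration) is grown with compound, and inhibition of growth is expressed relative to vehicle-treated controls.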

[3] = NCI Yeast Anticancer Drug Screen. Data for the mgt1 strain (AID 153); settings: S. cerevisiae mgt1 mutant growth inhibition, active compounds read high
Outline: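 In the mgt1 strain, test compounds were added and growth inhibition was determined relative to vehicle-treated controls.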

[4] = NCI Yeast Anticancer Drug Screen. Data for the rad50 strain (AID 155);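 further: 0% = growth of vehicle-only cultures of the same strain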; settings: S. cerevisiae rad50 strain growth inhibition, active compounds read high
Outline: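 Compounds were tested on a yeast strain with an engineered DNA damage repair alteration; the reported value is growth inhibition normalised to vehicle treatment.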

[5] = NCI Yeast Anticancer Drug Screen. Data for the mec2-1 strain (AID 157); settings: S. cerevisiae mec2-1 strain, active compounds read high
Outline: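 Each compound was tested on mec2-1 yeast, a strain altered in DNA damage repair or cell cycle control. Growth inhibition is reported relative to vehicle.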

[6] = NCI Yeast Anticancer Drug Screen. Data for the rad14 strain (AID 159);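 further: 0% = growth of vehicle-treated control cultures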; settings: S. cerevisiae rad14 strain growth inhibition, active compounds read high
Outline: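 Compound-treated yeast with a defined DNA-repair lesion; growth inhibition normalised to vehicle-treated cultures.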

[7] = NCI Yeast Anticancer Drug Screen. Data for the sgs1 mgt1 strain (AID 161);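 further: 0% = growth of cultures given vehicle only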; settings: S. cerevisiae sgs1 mgt1 strain, active compounds read high
Outline: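 Inhibition of yeast growth, normalised to vehicle-treated controls, is reported for a strain bearing genetic alterations in DNA damage repair.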

[8] = NCI Yeast Anticancer Drug Screen. Data for the CLN2oe strain (AID 163);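 further: 0% = growth of vehicle-only control cultures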; settings: S. cerevisiae CLN2oe strain, active compounds read high
Outline: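 First, the altered yeast strain was treated with each compound; second, its growth was measured; finally, inhibition was derived by comparison with vehicle controls.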

[9] = NCI Yeast Anticancer Drug Screen. Data for the cln2 rad14 strain (AID 165);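 further: 0% = growth equal to vehicle treated cultures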; settings: S. cerevisiae cln2 rad14 strain, active compounds read high
Outline: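 Test compounds were added to cln2 rad14 yeast cultures; inhibition of growth was then determined by comparison with vehicle treatment.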

[10] = NCI Yeast Anticancer Drug Screen. Data for the bub3 strain (AID 167); settings: S. cerevisiae bub3 mutant strain, active compounds read high
Outline: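 Growth of a checkpoint-deficient yeast mutant is measured after compound exposure. Values represent inhibition relative to vehicle.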

[11] = NCI Yeast Anticancer Drug Screen. Data for the wt2 strain (AID 169);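 further: 0% = growth of vehicle-treated yeast cultures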; settings: S. cerevisiae wt2 strain growth inhibition, active compounds read high
Outline: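 The panel's yeast strains carry defined changes in DNA repair or cell cycle genes. Each strain is grown with compound, and growth loss is scored relative to vehicle.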

[12] = NCI Yeast Anticancer Drug Screen. Data for the mlh1 strain (AID 171);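 further: 0% = growth of vehicle-treated control cultures of the same strain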; settings: S. cerevisiae mlh1 strain growth inhibition, active compounds read high
Outline: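 Inhibition values reflect reduced yeast growth in the presence of compound, referenced to vehicle controls, using a strain chosen for its alteration in DNA repair or cell cycle control.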

[13] = NCI Yeast Anticancer Drug Screen. Data for the sgs1 strain (AID 173);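 further: 0% = growth of vehicle-only control cultures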; settings: S. cerevisiae sgs1 mutant, active compounds read high
Outline: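 Vehicle-treated cultures served as reference for growth inhibition of a yeast strain altered in DNA damage repair or cell cycle control after compound exposure.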

[14] = NCI Yeast Anticancer Drug Screen. Data for the mlh1 rad18 strain (AID 175); settings: S. cerevisiae mlh1 rad18 strain growth inhibition, active compounds read high
Outline: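 Inhibition values reflect reduced growth of mutant yeast versus vehicle-treated controls following compound exposure; the mutations affect DNA damage repair.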

[15] = NCI Yeast Anticancer Drug Screen. Data for the rad18 strain (AID 177); settings: S. cerevisiae rad18 mutant growth inhibition, active compounds read high
Outline: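 Steps: expose repair-mutant yeast to compound; measure growth; express as inhibition relative to vehicle control.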

[16] = at 5.0 µM (retest, dose inferred, filed as 0.5)
[17] = at 50.0 µM (retest, dose inferred, filed as 5.0)

Measured: growth inhibition

CCCCCCCCCC/C=C\CC(=O)O
active: [1]; at 100.0 µM 97% | [3]; at 100.0 µM 99% | [4]; [17] 81% | [4]; at 100.0 µM 99% | [5]; [17] 74% | [5]; at 100.0 µM 99% | [6]; at 100.0 µM 99% | [7]; [17] 89% | [8]; at 100.0 µM 73% | [10]; at 100.0 µM 98% | [11]; at 100.0 µM 98% | [12]; at 100.0 µM 99% | [13]; at 100.0 µM 99% | [14]; [17] 87% | [15]; at 100.0 µM 99%
inactive: [1]; at 1.2 µM -1% | [1]; at 3.7 µM -2% | [1]; at 11.0 µM -3% | [1]; at 33.0 µM 2% | [2]; at 1.2 µM -4% | [2]; at 3.7 µM 3% | [2]; at 11.0 µM 11% | [2]; at 33.0 µM 22% | [2]; at 100.0 µM 47% | [3]; at 1.2 µM -3% | [3]; at 3.7 µM -2% | [3]; at 11.0 µM -2% | [3]; at 33.0 µM 28% | [4]; at 1.2 µM 0% | [4]; at 3.7 µM -1% | [4]; [16] -1% | [4]; at 11.0 µM 17% | [4]; at 33.0 µM 18% | [4]; at 50.0 µM -10.8% | [5]; at 1.2 µM -3% | [5]; at 3.7 µM 0% | [5]; [16] 5% | [5]; at 11.0 µM 1% | [5]; at 33.0 µM 8% | [5]; at 50.0 µM -0.8% | [6]; at 1.2 µM 0% | [6]; at 3.7 µM 1% | [6]; at 11.0 µM 9% | [6]; at 33.0 µM 33% | [7]; [16] -1% | [7]; at 50.0 µM 6.35% | [8]; at 1.2 µM -3% | [8]; at 3.7 µM -1% | [8]; at 11.0 µM -1% | [8]; at 33.0 µM -5% | [9]; [16] 7% | [9]; [17] 14% | [9]; at 50.0 µM 9.65% | [10]; at 1.2 µM -2% | [10]; at 3.7 µM -4% | [10]; [16] 1% | [10]; at 11.0 µM -8% | [10]; at 33.0 µM -3% | [10]; [17] 1% | [10]; at 50.0 µM 36.1% | [11]; at 1.2 µM -2% | [11]; at 3.7 µM 6% | [11]; at 11.0 µM -3% | [11]; at 33.0 µM 3% | [12]; at 1.2 µM 0% | [12]; at 3.7 µM -4% | [12]; at 11.0 µM -3% | [12]; at 33.0 µM 11% | [13]; at 1.2 µM -3% | [13]; at 3.7 µM -2% | [13]; at 11.0 µM 2% | [13]; at 33.0 µM 31% | [14]; [16] 4% | [14]; at 50.0 µM -21.2% | [15]; at 1.2 µM -3% | [15]; at 3.7 µM 2% | [15]; at 11.0 µM -1% | [15]; at 33.0 µM 48%
